Shown are actives, neighbours in structure and some others; about 7.4% of the full set was active somewhere.
SMN2 splice enh: increases expression of the SMN2 splice variant; HEK293 SMN2-luciferase splicing reporter, luminescence, 30-36 h; Potency, µM (doses to about 46.1 µM), without a hit: top-dose activity change, positive = activation, most hits filed as activators; 2.8% of 210,000 active; further: % of control where 0% means no effect; nearly all actives have a fitted effect of over 55% in size
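HEK293 cells carry an SMN2 minigene-luciferase reporter in which exon 7 inclusion puts luciferase in frame. Cells were seeded at 2000 cells/well, attached for 10-12 hours, then exposed to compounds for 30-36 hours at 37C before ONE-Glo luminescence.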
FLuc counter: counter-screen for miR-21 project: firefly luciferase inhibitors or activators. P08659. purified FLuc, Km substrates, luminescence inhibition. Potency, µM (titrated, usually from 57.5 µM), inactives show at the top dose activity change, negative = inhibition, most hits filed as inhibitors. 6.9% of 360,000 active;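 further: plate controls were vehicle for no effect and reference inhibitor for full effect; nearly all actives have a fitted effect of over 55% in size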
Target sequence (P08659 whole entry, looked up): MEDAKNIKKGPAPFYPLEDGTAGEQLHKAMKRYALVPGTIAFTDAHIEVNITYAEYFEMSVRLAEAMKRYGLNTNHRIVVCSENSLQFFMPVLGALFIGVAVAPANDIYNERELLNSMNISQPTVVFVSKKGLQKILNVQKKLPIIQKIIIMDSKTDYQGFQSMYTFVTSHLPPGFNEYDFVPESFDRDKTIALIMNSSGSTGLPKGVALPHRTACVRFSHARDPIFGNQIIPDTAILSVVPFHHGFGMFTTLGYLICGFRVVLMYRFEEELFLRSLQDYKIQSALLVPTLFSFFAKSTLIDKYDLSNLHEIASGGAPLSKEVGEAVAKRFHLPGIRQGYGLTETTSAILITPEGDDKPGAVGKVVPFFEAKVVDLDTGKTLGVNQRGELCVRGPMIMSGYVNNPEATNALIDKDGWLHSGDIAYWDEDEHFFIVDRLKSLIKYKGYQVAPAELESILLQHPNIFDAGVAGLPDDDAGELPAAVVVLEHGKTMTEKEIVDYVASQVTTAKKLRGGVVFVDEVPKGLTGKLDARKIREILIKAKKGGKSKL
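Biochemical qHTS of compounds, final roughly 60 µM downward over six points, against 10 nM purified firefly luciferase using Km concentrations of substrates (10 uM D-luciferin, 10 uM ATP) in Tris acetate pH 7.5 buffer; luminescence output.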
KinaseGlo FLuc: Kinase-Glo luciferase inhibition (counter-screen); Q27757; Kinase-Glo luciferase, ATP luminescence, 8 min; Potency, µM (highest dose often 38.3 µM), without a hit: top-dose activity change, negative = inhibition, most hits filed as inhibitors; 0.28% of 200,000 active; further: on the % scale 0 is the no-effect control and ±100 the full control effect; nearly all actives have a fitted effect of over 60% in size
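Recombinant Kinase-Glo luciferase, 10 uM ATP (linear range), luciferin; imidazole pH 7.2 / KCl / MgCl2 / Tween / BSA buffer; 8 min RT; luminescence.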
Rab9 promoter act: activators of Rab9 promoter | AID 485297 | 2.8% of 320,000 active | Huh7 Rab9 promoter-luciferase reporter, luminescence, 24 h | Potency, µM (highest dose often 9.22 µM), for the others: at the highest dose activation, negative = inhibition, hits mostly activators; further: % of control where 0% means no effect; nearly all actives have a fitted effect of over 60% in size
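Promoter activation is measured as luciferase luminescence in Huh7 cells stably transfected with a Rab9 promoter–luciferase construct, following 24 h compound exposure at 37 °C and 10 min reagent incubation at ambient temperature.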
NPC1 promoter act: activators of NPC1 promoter | AID 485313 | 2.4% of 320,000 active | Potency, µM (highest dose often 9.22 µM), for the others: top-dose activation, actives largely listed as activators | Huh7 NPC1 promoter luciferase reporter, 24 h; further: % of control where 0% means no effect; nearly all actives have a fitted effect of over 60% in size
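Luciferase expression driven by the NPC1 promoter was measured in stably transfected Huh7 cells after a 24 h compound incubation, using a luciferase reagent and a luminescence read.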
ELG1 genotox: genotoxicity induction in ELG1-luciferase HEK293T cells; 1.3% of 330,000 active; Potency, µM (highest dose often 46 µM), for the others: at the highest dose activity change, positive = activation, usual class: activators; HEK293T ELG1-luciferase reporter, luminescence, 16 h; further: % of control where 0% means no effect; nearly all actives have a fitted effect of over 60% in size
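Reporter readout depends on ELG1 protein level, which increases with genetic stress. After 16 hr compound exposure at 37 °C, luciferase activity was quantified using ONE-Glo.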
* marks the source's active call; other numbers are inactive results; ? = inconclusive; · = no result given; [ ] = remark or other dose. The call rests on the fitted dose curve; in most records, active means well fitted curve in the direction sought with a large enough effect; inconclusive means small, poorly fitted or top-dose-only effect, or another doubt; inactive means no such curve, though single readings can be large; an effect the other way counts as inactive or inconclusive. Potency means the concentration at half of the fitted maximal effect.

SMILES	SMN2 splice enh	FLuc counter	KinaseGlo FLuc	Rab9 promoter act	NPC1 promoter act	ELG1 genotox
COc1ccc(COc2cccc(C=O)c2)cc1	·	23.9µM*	·	?	?	-1.0%
CC1CCCN(C(=O)c2cc3c(=O)n4ccccc4nc3s2)C1 (stereo not drawn)	·	16.9µM*	·	?	?	16.4µM*
Cc1ccc(N(CC(O)CN2CCCCC2)S(=O)(=O)c2ccccc2)cc1 (stereo not drawn)	·	0.3%	·	0.0%	-2.7%	-1.8%[9.26 µM]
Brc1ccc2nc(N3CCN(c4ccccc4)CC3)sc2c1	3.16µM*	?	2.1%	1µM*	1.78µM*	2.31µM*
Cc1cc(C(=O)Nc2c(F)c(F)c(F)c(F)c2F)n(-c2ccccc2)n1	-5.9%	-4.9%	0.4%	-3.7%	-5.4%	-3.6%
Cc1ccc(C(=O)NC(Cc2ccc(C(C)(C)C)cc2)C(=O)O)cc1 (stereo not drawn)	·	·	·	·	·	-3.1%
CCN(CC)S(=O)(=O)c1ccc(NC(=O)CCc2c(C)nc3cc(-c4ccc(Cl)cc4)nn3c2C)cc1	-0.3%	?	·	·	·	·
Cc1cccc(NC(=O)c2c(NC(=O)c3ccccc3)sc3c2CCC3)c1	-9.1%	?	·	·	·	·
COCCn1c(SCC(=O)NC2CCCC2)nnc1C(C)C	·	0.9%	·	-1.8%	2.2%	5.2%
CCOc1ccccc1C(=O)Nc1cccc2cccnc12	·	26.9µM*	·	0.2%	-2.2%	-4.9%
CC(C)CCNC(=O)COc1ccc2c(c1)C(=O)CC(C)(C)O2	17.0%	-18.6%	-6.0%	23.2%	9.1%	?
Cc1c(CCC(=O)NCCCCCC(=O)O)c(=O)oc2cc3occ(-c4ccccc4)c3cc12	·	?	·	-10.5%	0.1%	0.2%
O=c1[nH]c2ccccc2cc1-c1noc(-c2cccnc2)n1	-5.2%	?	-0.5%	24.0%	23.0%	-2.0%
O=C1CCC2S/C(=C/Nc3ccc(C(F)(F)F)cc3)C(=O)N12 (stereo not drawn)	-79.6%	15.1µM*	-3.4%	-38.1%	-30.1%	-13.1%
Cc1cn2c(N)c(C=C3C=C(Cl)C(=O)C(Cl)=C3)c(=O)nc2s1	-11.7%	16.9µM*	0.8%	-3.8%	-2.0%	0.2%
CC(=O)Nc1ccc(C(=O)N/N=C/c2ccccc2OCc2ccccc2)cc1	1.8%	16.9µM*	0.4%	0.1%	-8.0%	-0.1%
COc1cc2c(C#N)c(N3CCOCC3)nc(N)c2c(N)n1	37.0%	?	-26.0%	-7.7%	-1.7%	17.9%
COc1ccc(-c2cn(CC3CCCCC3)nn2)cc1	·	?	·	2.82µM*	3.98µM*	?
Cc1cc(C(=O)CSc2nc3ccccc3n2CCC#N)c(C)n1Cc1cccs1	?	?	2.5%	?	25.0%	8.2µM*
Cc1cc(-c2n[nH]c(=S)n2/N=C/C(Cl)=C/c2ccccc2)n[nH]1	?	-0.6%	1.8%	?	25.6%	?
CCn1ncc(/C=C2/SC(=S)NC2=O)c1C	13.4%	15.1µM*	-0.6%	1.7%	1.4%	-1.0%
O=C(c1ccc2ccccc2c1)N1CCCC1	·	2.9%	·	-4.6%	-2.1%	8.7%
Cc1ccc2nc(-c3ccc(NC(=O)CSCC(=O)O)cc3)sc2c1	·	1.69µM*	·	2.82µM*	3.98µM*	?
Cc1nc2ccc(-c3ccccc3)cc2o1	-5.7%	16.9µM*	-4.5%	14.6%	14.5%	8.1%
Nc1nonc1C(=O)N/N=C/c1cc2c(cc1Br)OCO2	·	?	·	-0.6%	-6.0%	15.9%
SMILES	SMN2 splice enh	FLuc counter	KinaseGlo FLuc	Rab9 promoter act	NPC1 promoter act	ELG1 genotox
COc1ccc(N2CCN(S(=O)(=O)c3ccc(OC)c(C(=O)N4CCOCC4)c3)CC2)cc1	·	0.4%	·	-2.6%	-4.6%	-2.9%
CCCc1ccc(C(=O)NNc2ccccc2F)cc1	·	16.9µM*	·	?	?	?
CCOc1ccc2c(c1)C(=O)c1cc(OCC(=O)O)ccc1-2	·	3.38µM*	·	2.2%	14.3%	-7.6%
Cc1ccc(-c2noc(/C=C/c3ccccc3)n2)cc1	?	9.53µM*	-4.2%	?	?	19.1%
O=C(c1cccc(Cl)c1)N1CCN(c2ncnc3c2cnn3-c2ccccc2)CC1	-37.0%	-15.1%	-0.7%	-17.3%	-4.7%	-7.0%
COc1cc(Cl)ccc1OCc1cc(C(=O)N2CCCCCC2)no1	·	?	·	0.1%	11.3%	13.6%
Cc1ccnc(NC(=O)c2ccc(S(=O)(=O)N3CCC(C)CC3)cc2)c1	·	6.75µM*	·	-3.6%	-1.6%	0.731µM*
Cc1cc(C(=O)COC(=O)c2ccc(Br)o2)c(C)n1C	1.0%	8.49µM*	-6.6%	26.2%	-3.4%	?
O=C1Nc2ccccc2/C1=C/c1cnc(-c2ccccc2)[nH]1	·	?	·	3.98µM*	2.82µM*	?
Clc1ccc(-c2noc(CCCc3ccccc3)n2)cc1	4.7%	26.9µM*	1.3%	8.0%	5.8%	?
NC(=O)Cc1ccc(Nc2nnc(-c3ccccc3)c3ccccc23)cc1	-0.5%	21.3µM*	-1.1%	1.8%	6.2%	7.5%
CN(Cc1nc(C(c2ccccc2)c2ccccc2)no1)CC1COCCO1 (stereo not drawn)	·	15.1µM*	-17.1%	?	?	?
Cc1ccc(S(=O)(=O)N2CCN(C(=O)c3c(-c4ccccc4)noc3C)CC2)c(C)c1	·	2.5%	·	0.2%	-3.8%	-4.3%
Cc1ccc(NC(=O)CSc2ncnc3c2sc2ccccc23)cc1C	·	-6.2%	·	·	·	·
Cc1nc(CNC(=O)c2cc(COc3ccc(F)cc3Cl)on2)cs1	·	26.9µM*	·	0.1%	-1.0%	1.2%
O=C(CCC1CCCC1)N1CCc2c([nH]c3ccccc23)C1c1ccc(Cl)cc1 (stereo not drawn)	·	-5.6%	·	·	·	·
Cc1oc(-c2ccoc2)nc1CN(CC1CCC(=O)N1)C(C)C (stereo not drawn)	·	-1.3%	-2.3%	-1.3%	-3.6%	3.5%
COc1ccc(NC(=O)c2c(-c3ccccc3)c(-c3ccccc3)nn(C)c2=O)cc1OC	-8.1%	-1.6%	·	·	·	·
O=C(Nc1nc(-c2ccc3c(c2)Cc2ccccc2-3)cs1)c1ccccc1	7.2%	-2.4%	-0.6%	-0.1%	3.6%	10.3%
COc1ccc(-c2cc3ncc(C)n3c(Nc3ncccc3C(N)=O)n2)cc1OC	·	·	·	-17.0%[46.1 µM]	-10.4%[46.1 µM]	·
Cc1ccc2c(c1)C1(C)C(C(C)(C)N2C=O)C1(Cl)Cl (stereo not drawn)	·	-3.3%	·	-10.3%	-6.9%	1.4%
O=C(Nc1ccccc1)Nc1cccc2ccccc12	·	?	·	19.1%	11.2%	-0.3%
O=C(/C=C/c1ccc([N+](=O)[O-])cc1)Nc1cccc(C(=O)Nc2ccccc2C(=O)O)c1	·	5.36µM*	·	-5.9%	-2.6%	-9.4%

Compound activity from PubChem BioAssay.
